Bioassay records: PubChem, Sanford-Burnham Center for Chemical Genomics
NPR1 activator = GC-A stimulated cGMP production enhancers – HEK293 GC-A cells, cGMP TR-FRET, EC30 ANP, primary screen; 0% at EC30 ANP, 100% saturating ANP; activation, % at 10 µM; hit rate 0.14% among 370,000; AID 1671463, 2021; in the data active = activation above about 40%
APOBEC3G inh = APOBEC3G DNA deaminase inhibitors, primary screen, biochemical, fluorescence, single-stranded DNA substrate, uHTS. inhibition, % at 20 µM. DNA dC->dU-editing enzyme APOBEC-3G (Homo sapiens), Q9HC16. AID 493012, 2011. hit rate 0.28% among 330,000. recombinant A3G, ssDNA deamination FAM/TAMRA fluorescence;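 active = inhibition of at least 40% at 20 µM, with no more than 30% in the related APOBEC3A deaminase screen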;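 also: plate controls were DMSO wells with A3G for no effect and wells lacking A3G enzyme for full effect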
Target sequence (Q9HC16 whole entry, looked up): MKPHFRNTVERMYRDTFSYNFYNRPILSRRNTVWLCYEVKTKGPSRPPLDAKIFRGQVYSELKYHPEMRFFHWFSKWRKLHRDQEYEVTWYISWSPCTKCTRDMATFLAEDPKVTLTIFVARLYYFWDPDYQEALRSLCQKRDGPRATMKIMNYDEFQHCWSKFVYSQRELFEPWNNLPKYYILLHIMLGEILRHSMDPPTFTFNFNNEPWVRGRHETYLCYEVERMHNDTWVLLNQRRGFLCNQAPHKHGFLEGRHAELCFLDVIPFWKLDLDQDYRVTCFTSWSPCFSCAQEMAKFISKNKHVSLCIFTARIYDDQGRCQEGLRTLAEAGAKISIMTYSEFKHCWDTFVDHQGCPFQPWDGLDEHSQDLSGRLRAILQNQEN
PfG6PD inh = PfG6PD enzyme inhibitors, primary screen, biochemical, fluorescence intensity, uHTS. glucose-6-phosphate dehydrogenase-6-phosphogluconolactonase (Plasmodium falciparum 3D7). inhibition, % at 20 µM. PfGluPho enzyme, NADPH resazurin-diaphorase fluorescence. hit rate 0.78% among 350,000;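 active = inhibition reaching at least a set limit at 20 µM in the primary screen, cut at about 59% in these data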;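 also: 0% = DMSO wells with substrate and 100% = DMSO wells lacking glucose-6-phosphate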
A3A deaminase = APOBEC3A ssDNA deaminase inhibitors, primary screen, selectivity assay for APOBEC3G inhibitor project, biochemical, FAM/TAMRA oligo cleavage fluorescence; DNA dC->dU-editing enzyme APOBEC-3A (Homo sapiens), P31941; recombinant A3A, FAM/TAMRA ssDNA deamination fluorescence; inhibition, % at 20 µM; hit rate 0.41% among 330,000; AID 493011, 2011;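 active = at least 40% inhibition at 20 µM here, with at most 30% in a related deaminase screen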;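 also: plate controls were A3A with DMSO for no effect and wells lacking A3A enzyme for full effect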
Target sequence (P31941 whole entry, looked up): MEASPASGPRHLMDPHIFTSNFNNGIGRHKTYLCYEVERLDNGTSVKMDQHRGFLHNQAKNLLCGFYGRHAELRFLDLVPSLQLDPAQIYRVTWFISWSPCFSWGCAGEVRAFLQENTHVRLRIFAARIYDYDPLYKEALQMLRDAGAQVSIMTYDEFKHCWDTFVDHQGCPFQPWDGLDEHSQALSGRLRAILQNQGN
Neddyl block = inhibitors of cullin neddylation, primary screen, biochemical, TR-FRET, uHTS, NAE and Ubc12; NEDD8-conjugating enzyme Ubc12 (Homo sapiens) + NEDD8-activating enzyme E1 regulatory …; inhibition, % at 25 µM; hit rate 0.58% among 360,000; AID 651699, 2012; in the data active = inhibition above about 36%
NPR2 activator = human GC-B receptor activators, primary screen, HEK293 GC-B cells, cGMP TR-FRET, EC30 CNP; Atrial natriuretic peptide receptor 2 (Homo sapiens), P20594; 0% at EC30 CNP, 100% saturating CNP; activation, % at 10 µM; hit rate 0.11% among 370,000; AID 1920062, 2024;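 active = activation at 10 µM reaching about 35% in either raw or pattern-adjusted values, limit read from the data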
A3G conf = APOBEC3G deaminase inhibitor retest, confirmation, biochemical, fluorescence, single-stranded DNA substrate, single concentration | shares compounds with APOBEC3G inh | recombinant A3G ssDNA deaminase, UDG/FAM-TAMRA fluorescence | inhibition, % at 20 µM | hit rate 72% among 890;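 active = inhibition reaching a set limit in any replicate at 20 µM, the limit being 80% of the first screen's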
UDG ctr A3G = E. coli UDG inhibitors, confirmation, counter-screen for APOBEC3G inhibitor project, biochemical, single concentration, fluorescence, FAM/TAMRA oligo. shares compounds with APOBEC3G inh. 710 tested, under 10 active. UDG counterscreen. inhibition, % at 20 µM. AID 504715, 2011;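 active = compounds giving 40% or more inhibition at 20 µM in any one of the three replicates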;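 also: plate controls were DMSO wells with UDG and oligo for no effect and DMSO wells lacking both for full effect; inhibitors lower the FAM signal released by uracil excision and alkaline cleavage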
PfG6PD confirm = PfG6PD inhibitors, hit retest, confirmation, biochemical, fluorescence intensity, single concentration; hit rate 34% among 2,400; inhibition, % at 20 µM; shares compounds with PfG6PD inh; recombinant PfGluPho, NADPH-diaphorase-resazurin fluorescence;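 active = inhibition of at least 50% at 20 µM in any single replicate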;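 also: 0% = DMSO with substrate and 100% = DMSO lacking glucose-6-phosphate substrate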
Diaphorase 10uM = diaphorase inhibitors and chemical oxidizers, confirmation, counter-screen for P. falciparum G6PD inhibitor project, biochemical, fluorescence intensity, 10 µM NADPH; shares compounds with PfG6PD inh; hit rate 39% among 820; AID 504862, 2011; inhibition, % at 20 µM; diaphorase-coupled resazurin reduction, NADPH 10 uM;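 active = average inhibition reaching 50% or more with the compound at 20 µM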;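 also: resorufin red fluorescence formed as diaphorase reduces resazurin using NADPH; 0% = DMSO with enzyme and 100% = DMSO without enzyme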
Diaphorase 30uM = diaphorase inhibitors and chemical oxidizers, confirmation, counter-screen for P. falciparum G6PD inhibitor project, biochemical, fluorescence intensity, 30 µM NADPH; shares compounds with PfG6PD inh; Diaphorase/resazurin coupled assay, resorufin fluorescence; inhibition, % at 20 µM; hit rate 29% among 820;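 active = inhibition averaging 50% or more, tested at 20 µM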;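 also: 0% = DMSO with enzyme and 100% = DMSO wells lacking diaphorase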
Active calls of the source: *; · = no result given. An excerpt weighted towards active compounds, which were near 2% of everything screened.

SMILES | NPR1 activator | APOBEC3G inh | PfG6PD inh | A3A deaminase | Neddyl block | NPR2 activator | A3G conf | UDG ctr A3G | PfG6PD confirm | others
COc1ccc(S(=O)(=O)N2CCOCC2)cc1OC | 2.1 | 0.3 | 13.7 | 2.4 | -3.5 | 3.8 | · | · | ·
CCOC(=O)c1csc(NC(=O)C2CCCN(S(=O)(=O)c3ccccc3[N+](=O)[O-])C2)n1 (configuration not stated) | -0.7 | · | · | · | · | 5.1 | · | · | ·
Cc1cc(C)c2c(=O)n(CC(=O)NC3CCCC3)sc2n1 | 5.5 | 51.3* | 90.2* | -2.3 | -0.9 | 18.6 | 82.8* | -0.9 | 72.9* | Diaphorase 10uM=-32.2;Diaphorase 30uM=-16.1
O=C(NCCCN1CCOCC1)c1sc2cc([N+](=O)[O-])ccc2c1Cl | · | 58.3* | 87.5* | -8.6 | -21.8 | · | 84.7* | -2.2 | 94.6* | Diaphorase 10uM=-22.2;Diaphorase 30uM=-20.9
CCOC(=O)Cc1csc(-n2sc3ccccc3c2=O)n1 | 4.6 | 81.4* | 124.0* | 0.3 | -191.6 | 9.6 | 84.0* | 3.2 | 81.1* | Diaphorase 10uM=-14.4;Diaphorase 30uM=4.3
COc1ccc(-c2n[nH]c(=S)n2-c2ccc(C)cc2)cc1 | 0.1 | 26.8 | 50.7 | 5.0 | -3.8 | -2.1 | · | · | ·
Nc1c(C(=O)N2CCCCC2)sc(=S)n1-c1ccccc1 | 8.2 | 56.0* | 78.8* | 1.2 | -14.0 | 3.3 | 27.4 | · | 35.0
CC1=C(SCCC#N)S/C(=C2\SC(C)=C(SCCC#N)S2)S1 | -2.3 | 69.0* | 59.6* | 2.5 | -47.4 | 11.0 | 47.4* | -2.9 | 3.0
COc1ccc(NC(=O)c2nc3ccccc3s2)cc1 | 3.9 | -5.5 | 78.6* | -2.2 | 22.9 | -5.6 | · | · | 16.0
O=C(c1ccccc1)c1c[nH]c(C(=O)NNc2ccccc2)c1 | -5.3 | -3.5 | 68.9* | 0.5 | 5.8 | -3.7 | · | · | 13.5
CCCCNC(=O)C[C@H]1C[C@@]2(C(=O)OC)C(=C[C@H](C3CCCC3)O[C@@H]2C)N(Cc2cccc3ccccc23)C1=O | -12.1 | · | · | · | · | -15.9 | · | · | ·
O=S1(=O)c2c(cccc2N2CCC[C@H]2CO)OCCCN1C1CC1 | -1.3 | · | · | · | · | 0.6 | · | · | ·
CS(=O)(=O)c1ccc(N)c(SSc2cc(S(C)(=O)=O)ccc2N)c1 | 1.7 | 86.5* | 97.0* | 3.6 | -22.2 | 0.0 | 94.7* | · | 99.1* | Diaphorase 10uM=-29.0;Diaphorase 30uM=-19.9
Cc1ccc(/C=C/C(=O)NC2CCCCCCC2)o1 | 8.5 | 49.8* | 80.7* | 9.7 | 9.4 | 7.0 | 37.6* | -3.0 | 51.8* | Diaphorase 10uM=3.1;Diaphorase 30uM=-2.5
Cc1cccc(OCCn2c(=S)[nH]c3ccccc32)c1 | -0.9 | 62.0* | 68.2* | 8.4 | -7.1 | 0.1 | 45.8* | -1.1 | 32.0
CC(=O)O[C@@H]1C=C[C@@H](C#Cc2ccc(C(C)(C)C)cc2)O[C@@H]1COC(=O)Nc1ccccc1 | 6.9 | · | · | · | · | 3.6 | · | · | ·
CC(C)(C)c1cc(C(=S)N2CCN(CCO)CC2)cc(C(C)(C)C)c1O | -0.7 | 61.0* | 60.0* | 2.8 | -0.2 | 0.3 | 55.8* | -4.5 | 10.6
COC(=O)Cc1sc(-c2ccccn2)nc1-c1ccccc1 | 6.8 | 48.8* | 62.8* | 1.9 | -20.8 | -0.4 | 41.3* | 1.9 | 22.6
Nc1c(C(=O)N2CCOCC2)sc(=S)n1-c1ccccc1 | 3.5 | 52.3* | 59.0* | -0.2 | -11.8 | 2.6 | 30.8* | -3.9 | 9.3
CCN(C(=O)CSc1nnc(-c2cccnc2)n1Cc1ccco1)c1ccccc1C | -0.5 | · | · | · | · | 0.1 | · | · | ·
Cc1nnc(NC(=O)c2ccc3ccccc3c2)s1 | -2.5 | -6.2 | 20.1 | -1.4 | -1.2 | -3.7 | · | · | ·
COC(=O)c1ccc(NC(=O)c2cccc(C)c2)cc1 | -1.7 | -4.1 | -3.3 | -5.3 | -5.7 | -0.1 | · | · | ·
Cc1cccc(C(=O)Nc2ccc(O)cc2)c1 | -1.2 | 1.0 | 20.8 | -0.5 | -9.4 | 2.1 | · | · | ·
CCOc1ccc(N)c(SSc2cc(OCC)ccc2N)c1 | 4.8 | 72.1* | 68.0* | -3.0 | 2.1 | 4.2 | 96.1* | 8.4 | 45.0
CSc1nc(-c2ccc(C)cc2)[nH]c1S(=O)(=O)c1ccccc1 | -1.1 | 5.5 | -4.6 | 36.3 | 12.8 | 6.2 | · | · | ·
SMILES | NPR1 activator | APOBEC3G inh | PfG6PD inh | A3A deaminase | Neddyl block | NPR2 activator | A3G conf | UDG ctr A3G | PfG6PD confirm | others
C=CCN1C(C(=O)OC)CN(Cc2cn(Cc3ccc(F)cc3)nn2)CCS1(=O)=O (configuration not stated) | -1.3 | · | · | · | · | -2.0 | · | · | ·
COC(=O)[C@]12C[C@H](CC(=O)NCCCN3CCCC3=O)C(=O)N(Cc3ccc(Cl)cc3Cl)C1=C[C@H](COCc1ccccc1)O[C@@H]2C | -3.9 | · | · | · | · | 6.4 | · | · | ·
O=C(Oc1ccc(/C=N/NC(=O)c2ccccc2F)cc1)c1ccccc1 | 0.4 | -5.4 | -4.1 | -4.3 | 6.7 | 1.7 | · | · | ·
Oc1c(Cl)cc(Cl)c2c1NCCC2 | -0.8 | 17.6 | 77.9* | -1.0 | -8.5 | 0.8 | · | · | 37.3
O=C(Oc1c(Br)cc(C(=S)N2CCOCC2)cc1Br)c1ccc(Cl)cc1 | 0.4 | 61.9* | 66.5* | 2.3 | 3.9 | 2.0 | 20.4* | -1.6 | 9.2
CN1C(=O)C[C@@](C#N)(C(=O)NCC(F)(F)F)[C@H]1c1ccccc1 | 2.8 | · | · | · | · | 5.7 | · | · | ·
